Assay [1] can be described thus: qHTS assay for small molecule agonists of the p53 signaling pathway (AID 651631; calls by dose curve; note: nearly all actives have a fitted effect of over 15% in size; note: potency is the fitted concentration of half-maximal effect). The essentials:
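Fluorescence intensity from cleaved LiveBLAzer B/G substrate (2 h, room temperature) served as the signal. Beforehand, HCT-116 reporter cells bearing p53 response elements were treated 16 h at 37 °C with DMSO-dissolved compounds.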
Background: In qHTS, concentration-response curves come from the screen itself.

A short description of assay [2]: qHTS assay for small molecule disruptors of the mitochondrial membrane potential - cell viability (AID 720634; calls by dose curve;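 note: human HepG2 liver cancer cells; series mostly up to about 83 µM; nearly all actives have a fitted effect of over 20% in size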). Put shortly:
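In this qHTS format, HepG2 cells plated overnight were pinned with compound, incubated 1 hr, and assayed for ATP luminescence with CellTiter-Glo after m-MPI dye addition.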

The nature of assay [3]: qHTS assay for small molecule disruptors of the mitochondrial membrane potential (AID 720635). Note: potency is the fitted concentration of half-maximal effect. Put shortly: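 HepG2 cells (2,000/well) attached overnight at 37C, then took compound for 1 hr at 37C, 5% CO2. Mito-MPS dye was added for 30 min; fluorescence was read at 490/535 nm (monomers) and 540/590 nm (aggregates).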
A short description of assay [4]: qHTS assay to test for compound auto fluorescence at 590 nm (red) in HepG2 cells (AID 720674). Put shortly:
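Compound auto-fluorescence is scored relative to Rose Bengal sodium, measured at 540/590 nm in live HepG2 cultures after 1 hr compound contact (37 C, 5% CO2).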

Assay [5] is described as follows: qHTS assay to test for compound auto fluorescence at 460 nm (blue) in HEK293 cells (AID 720678). Note: potency is the fitted concentration of half-maximal effect. Put shortly: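 Auto fluorescence in the blue band was quantified as triamterene equivalency. HEK293 cells were seeded at 2,000/well, dosed after a 4-5 hr attachment, and kept overnight at 37C before the 405/460 nm reading.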
The nature of assay [6]: qHTS assay to test for compound auto fluorescence at 590 nm (red) in HEK293 cells (AID 720679). Put shortly: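 Autofluorescence equivalency to Rose Bengal sodium, 540/590nm, in HEK293 cells exposed overnight to 23 nL compound per well.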
Assay [7] is described as follows: qHTS assay for small molecule agonists of the p53 signaling pathway - cell viability (AID 651633; calls by dose curve; note: nearly all actives have a fitted effect of over 30% in size; note: potency is the fitted concentration of half-maximal effect). Put shortly: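 p53RE-bla cells, seeded at 4,000 per well and rested 5 h at 37 C/5% CO2, received compounds in DMSO for 16 h at 37 C. CellTiter-Glo was then added, and luminescence was read after 30 min at room temperature to gauge cytotoxicity.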
The nature of assay [8]: qHTS assay for small molecules that induce genotoxicity in human embryonic kidney cells expressing luciferase-tagged ATAD5 - cell viability (AID 651634; calls by dose curve; note: nearly all actives have a fitted effect of over 25% in size). The essentials:
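15.5 hr compound or vehicle exposure of HEK293T cells expressing luciferase-tagged ATAD5 at 37C; live-cell protease activity is read by fluorescence after 30 min of CellTiter-Fluor.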

The nature of assay [9]: qHTS assay to test for compound auto fluorescence at 535 nm (green) in HepG2 cells (AID 720675).

“And” between values parts separate entries of the source, which are not always exact repeats. Identical values can stand only once. Inconclusive results are not listed. The source made the active and inactive calls. Unless noted, calls come from the whole dose curve; as a rule, active = well fitted curve in the direction sought with a large enough effect in the repeat runs; inconclusive = weak or mixed curves; inactive = no such curve, though single readings can be large; an effect the other way counts as inactive or inconclusive.
Tags give direction and shape of the fitted curve or compound fluorescence and quenching.

`COc1cc(NS(C)(=O)=O)ccc1Nc1c2ccccc2nc2ccccc12`: the Potency in assay [1] is 1.68 µM (active); in [3], 8.8 µM (active); in assay [5], 11.2 µM [fluorescent] (active). Further, in assay [2], the Potency result is “inactive”. The call in [4] and in assay [6] was inactive.
`CCC(O)c1ccccc1` (stereo unspecified): the Potency result in assay [1], in assay [7], in assay [8], in assay [2], in [3] and in assay [9] was “inactive” each time. In assay [5], the Potency entry is “inactive”. The result in assay [4] and in [6] was inactive.
With `CC(=O)OCC(=O)[C@@]1(O)CC[C@H]2[C@@H]3C[C@H](C)C4=CC(=O)C=C[C@]4(C)[C@H]3[C@@H](O)C[C@@]21C`, the Potency result in assay [1], in [7], in [8], in assay [2], in [3] and in assay [9] was “inactive” in each case. Further, the Potency entry in [5] is “inactive”. In addition, the result in assay [4] and in assay [6] was inactive.
As for `OCC1(CO)COC(C(Cl)(Cl)Cl)OC1`, the Potency entry in assay [1], in assay [8], in assay [2], in [3], in assay [9] and in assay [5] was “inactive” throughout. Further, the outcome in [4] and in [6] was inactive.
Regarding `Nc1nc(/C(=C/CC(=O)O)C(=O)N[C@@H]2C(=O)N3C(C(=O)O)=CCS[C@H]23)cs1`, the Potency entry in assay [1], in assay [7], in assay [8], in assay [3] and in [5] was “inactive” each time. In addition, the result in [4] and in assay [6] was inactive.
`C[Se]CC[C@H](N)C(=O)O`: the Potency result in [1], in assay [7], in assay [8], in assay [2], in assay [3] and in assay [9] was “inactive” each time. Besides, the Potency result in [5] is “inactive”. The result in [6] was inactive.
Take `Cc1c(N)nc([C@H](CC(N)=O)NC[C@H](N)C(N)=O)nc1C(=O)N[C@H](C(=O)N[C@H](C)[C@@H](O)[C@H](C)C(=O)N[C@H](C(=O)NCCc1nc(-c2nc(C(=O)NCCCCN=C(N)N)cs2)cs1)[C@@H](C)O)[C@@H](O[C@@H]1O[C@@H](CO)[C@@H](O)[C@H](O)[C@@H]1O[C@H]1O[C@H](CO)[C@@H](O)[C@H](OC(N)=O)[C@@H]1O)c1cnc[nH]1`: the Potency in assay [1] was 841 nM (active) and 66.8 nM (active). Besides, the Potency result in assay [7], in [8], in assay [2], in assay [3], in [9] and in assay [5] was “inactive” throughout. Further, the result in [4] and in [6] was inactive.
Take `CC1(C)C[C@@H]1C(=O)N/C(=C\CCCCSC[C@H](N)C(=O)O)C(=O)O`: the Potency entry in assay [1], in assay [7], in assay [8], in assay [2], in assay [3] and in assay [9] was “inactive” in each case. In assay [5], the Potency result is “inactive”. The compound was called inactive in [4] and in [6].
For the compound `O=C1OC(O)C(C(Cl)Cl)=C1Cl` (stereo unspecified), the Potency in [1] was 14.1 µM (active); in [7], 15.8 µM (active); in [3] it was 63 µM (active). Besides, the compound was called inactive in assay [4] and in assay [6]. Besides, the Potency result in [9] and in assay [5] was “inactive” throughout.
With `NC(=O)[C@H]1O[C@@H](O)[C@H](O)[C@@H](O)[C@@H]1O`, the Potency result in assay [1], in assay [7], in [8], in assay [2], in assay [3] and in assay [9] was “inactive” throughout. In addition, in [5], the Potency result was “inactive”. In addition, the compound was called inactive in [4] and in assay [6].
Consider `O=C1[O][Bi][O]c2ccccc21`, for which the Potency result in assay [1], in [7], in assay [8], in [2] and in assay [3] was “inactive” throughout.
In the case of `NC[C@@H]1CC[C@@H](N)[C@@H](O[C@H]2[C@H](O)[C@@H](O[C@H]3O[C@H](CO)[C@@H](O)[C@H](N)[C@H]3O)[C@H](N)C[C@@H]2N)O1`, the Potency result in [1], in [7], in [8], in [3], in [9] and in assay [5] was “inactive” in each case. Further, the result in [4] and in assay [6] was inactive.
For `Cc1cc(=O)c(C(=O)N[C@@H](C(=O)N[C@@H]2C(=O)N3C(C(=O)O)=C(CSc4nnnn4C)CS[C@H]23)c2ccc(O)cc2)c[nH]1`, the Potency entry in [1], in [8], in assay [2], in assay [9] and in assay [5] was “inactive” in each case. In addition, the compound was called inactive in assay [4] and in [6].
With `O=C1CC[C@@H](C(=O)N[C@H]2C[C@@H]2c2ccccc2)N1`, the Potency result in assay [1], in assay [7], in assay [8], in assay [2], in [3] and in assay [9] was “inactive” in each case. In assay [5], the Potency result was “inactive”. Also, the result in assay [4] and in [6] was inactive.
Turning to `NC(=O)[C@@H]1CCCN1C(=O)[C@H](Cc1cnc[nH]1)NC(=O)[C@@H]1CCC(=O)N1`, the Potency entry in assay [1], in [7], in [8], in assay [2], in assay [3] and in assay [5] was “inactive” throughout. Moreover, the compound was called inactive in assay [4] and in [6].
As to `CO/N=C(\C(=O)N[C@@H]1C(=O)N2C(C(=O)O)=C(C[N+]3(C)CCCC3)CS[C@H]12)c1csc(N)n1`, the Potency result in [1], in assay [7], in [8], in [3], in [9] and in [5] was “inactive” in each case. Further, the result in [4] and in [6] was inactive.
With `Cc1cnc(C(=O)O)c[n+]1[O-]`, the Potency entry in assay [1], in assay [7], in [8], in [3], in assay [9] and in assay [5] was “inactive” in each case. The compound was classed as inactive in assay [4] and in assay [6].
For `CC1(C)S[C@@H]2[C@H](NC(=O)[C@H](N)c3ccc(O)cc3)C(=O)N2[C@H]1C(=O)O`, the Potency entry in [1], in assay [7], in assay [8], in [3] and in assay [9] was “inactive” in each case. Besides, the result in assay [4] and in assay [6] was inactive.

For the origin of these results see PubChem BioAssay (Tox21).
